Data on 124 compounds can be found in PubChem BioAssay AID2289 (National Center for Advancing Translational Sciences (NCATS), 2010).

Each structure is given as a SMILES string. In all, about 340,000 compounds went through this assay and about 3,300 (0.97%) were called active. Another 9% or so got no clear call; they are omitted. Calls come from the whole dose curve; as a rule, active = well fitted inhibition curve with a large enough effect; inconclusive = small, poorly fitted or top-dose-only effect, or effect the other way; inactive = flat fitted curve, though single readings scatter. The list shows a part of the results.
Potency is the fitted concentration of half-maximal effect.

A short description of this experiment: qHTS Assay for Modulators of miRNAs and/or Inhibitors of miR-21. Note: nearly all actives have a fitted effect of over 55% in size. To be noted: HeLa miR-21-FLuc reporter, luciferase luminescence, 48 h; actives lower the signal. An outline of the steps: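 HeLa miR-21-FLuc reporter line, endogenous miR-21; 2000 cells/well in DMEM/10% FBS; compound titration up to ~40uM final, 48 h, 37 degree Celsius; luciferase detection reagent, 15 min lysis, CCD luminescence.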
A general note: qHTS replaces the single test concentration by a dilution series.
With `N#Cc1c(N2CCOCC2)nsc1-c1ccc(C(F)(F)F)cc1`, the Potency is 5.85 µM (active).
Next, `C=CCOc1ccc2c(OC)c3ccoc3nc2c1OC`: 13.1 µM (active); `O=c1oc2ccccc2cc1NCc1ccccc1O`: 10.4 µM (active); `COC(=O)c1ccc(-c2ccc(Cl)cc2)nc1C`: 1.47 µM (active).
`CN1CCN(/N=C/c2ccc(Cl)c(Cl)c2)CC1`: the Potency is 7.36 µM (active).
The result for `N/C(=N\OC(=O)c1ccco1)c1cccc(Br)c1` reads 3.69 µM (active); that for `Cn1cccc1C(=O)OCc1cc(Cl)cc2c1OCOC2`, 13.1 µM (active); that for `CC1CCCN(c2ccc(C(=O)NCc3cccs3)cn2)C1` (centres undefined), 6.56 µM (active).
Turning to `COc1ccc(-c2nnc(SCC(=O)Nc3cccc(F)c3)s2)cc1`, the Potency was 13.1 µM (active).
Take `O=C(Nc1nnc(-c2ccccc2F)s1)C1CCCO1` (centres undefined): the Potency was 1.85 µM (active).
`Cc1ccc(-c2onc3ccc(C(=O)O)cc23)cc1`: the Potency was 1.17 µM (active).
The result for `COc1cc(/C=N/Nc2nc3ccccc3s2)ccc1O` reads 2.93 µM (active).
Next, `C/C(=N/NC(=O)c1cccs1)c1ccc(N2CCOCC2)cc1`: 11.7 µM (active); `CC(C)(C)c1ccc(NC(=O)c2ccc(=O)[nH]n2)cc1`: 0.826 µM (active); `COc1ccc(-c2noc(-c3cc(C(C)C)[nH]n3)n2)cc1`: 3.29 µM (active).
The result for `N/C(=N\OC(=O)c1ccco1)c1ccccc1` reads 5.21 µM (active); that for `CN(C)/C=C(/C(=O)c1ccc(Cl)cc1)S(=O)(=O)c1ccccc1`, 18.5 µM (active); that for `O=C(COc1ccccc1Cl)NC(=O)NC1CCCC1`, 8.26 µM (active).
As for `O=C(NC(=S)Nc1ccc(Cl)cc1)c1ccccc1`, the Potency is 4.65 µM (active).
Next, `CCCc1cc(=O)n2[nH]c(-c3ccccc3)cc2n1`: 4.14 µM (active).
Regarding `CCn1cnc2sc(C(=O)Nc3ccc4c(c3)OCO4)c(C)c2c1=O`, the Potency was 3.16 µM (active).
Turning to `C=CCN(C(=O)c1oc2c(Cl)cc(C)cc2c1C)C1CCS(=O)(=O)C1` (centres undefined), the Potency is 10.4 µM (active).
On to `CCn1c(O)c(/C=C2\C=Nc3ccccc32)sc1=O`, for which the Potency is 1.17 µM (active).
The result for `CN(C)/C=C/C(=O)c1cnc(-c2cccc(Cl)c2)s1` reads 18.5 µM (active); that for `O=C(N/N=C/C=C/c1ccccc1)c1ccccn1`, 5.85 µM (active); that for `COc1ccc(Nc2nc(N)nc(CSC(=S)N3CCCCC3)n2)cc1`, 14.7 µM (active).
Turning to `Cc1ccc(N/C=C/C(=O)c2ccccc2)cc1Br`, the Potency was 0.369 µM (active).
The result for `Cc1c(/C(O)=C2/C(=O)C(=O)N(Cc3cccnc3)C2c2cccs2)cnn1-c1ccccc1` (centres undefined) reads 5.21 µM (active); that for `Cc1nn(-c2ccccc2)c(Cl)c1/C=N/NC(=O)c1ccc(NS(=O)(=O)c2cccs2)cc1`, 4.14 µM (active); that for `CCC(=O)Nc1ccc2nc(C3CC3)n(Cc3ccc(C(C)(C)C)cc3)c(=O)c2c1`, 0.185 µM (active).
The result for `Cc1ccc(O)c(-n2nc3ccccc3n2)c1` reads 11.7 µM (active); that for `Cc1ccc(N2C(=O)c3ccccc3NC2(C(=O)O)c2ccccc2)cc1Cl` (centres undefined), 2.93 µM (active); that for `O=C(OCc1ccccn1)c1ccc(COc2ccc3ccccc3c2)o1`, 6.56 µM (active).
With `Cc1cc(C)c(C#N)c(SCC(=O)Nc2nonc2N)n1`, the Potency was 14.7 µM (active).
Next, `Cc1cc2ncc(-c3ccccc3)nc2cc1C`: 0.656 µM (active); `Cc1ccc(/C(N)=N/OC(=O)c2ccc(Cl)cc2Cl)cc1`: 1.04 µM (active).
Take `BrC(=C\c1ccccc1)/C=N/Nc1nc2ccccc2[nH]1`: the Potency is 16.5 µM (active).
The result for `COc1ccc(N2Cc3ccccc3C2=NC(=O)c2cccc([N+](=O)[O-])c2)cc1` reads 13.1 µM (active).
Next, `Fc1ccccc1Nc1nc2ccccc2o1`: 0.521 µM (active); `O=C(NCCN1CCOCC1)c1cc(-c2ccccc2)on1`: 18.5 µM (active).
As to `Cc1cccc(N/N=C/c2ccccc2O)c1`, the Potency was 10.4 µM (active).
`Cc1ccc(/C(N)=N/OC(=O)COc2ccccc2Cl)cc1`: the Potency is 10.4 µM (active).
The result for `O=c1c2cc(-c3ccccc3)sc2nc2n1N=C(c1cccs1)CS2` reads 0.414 µM (active); that for `CNC(=O)c1sc(-c2ccc(Cl)cc2)nc1C`, 6.56 µM (active).
For the compound `CCCCc1ccc(NC(=O)C2CCCO2)cc1` (centres undefined), the Potency is 1.85 µM (active).
The result for `C/C(=N\O)c1ccc(N2C(=O)C3CC=C(Cl)CC3C2=O)cc1` (centres undefined) reads 3.29 µM (active); that for `CSc1ccc(CNC(=O)c2ccc(NC(=O)c3nsc4ccccc34)cc2)cc1`, 0.585 µM (active); that for `COc1ccc2cc3cc(C(=O)N4CCCCCC4)oc3nc2c1`, 0.414 µM (active).
`O=C(/C=C/c1ccc(-c2cccc([N+](=O)[O-])c2)o1)N1CCOCC1`: the Potency is 7.36 µM (active).
With `Cc1c(C(=O)N2CCc3ccccc32)oc2ccccc12`, the Potency was 0.736 µM (active).
The result for `C=CCn1c(SCC(=O)NCC)nnc1-c1cc2c(s1)CCC(CC)C2` (centres undefined) reads 7.36 µM (active).
Next, `CC(C)c1ccc(CNc2n[nH]c(-c3ccco3)n2)cc1`: 2.07 µM (active); `Clc1ccc(-c2nc(-c3cnccn3)no2)cc1`: 0.521 µM (active).
Consider `O=C(CCc1ccccc1)Nc1cc2c(cc1Cl)OCCO2`, for which the Potency is 2.61 µM (active).
Take `COc1ccccc1-c1cc(C(=O)N2CCCC2)no1`: the Potency was 1.85 µM (active).
On to `COc1cccc(C(=O)/C=C/Nc2ccc(NC(C)=O)cc2)c1`, for which the Potency was 11.7 µM (active).
The result for `COc1ccc(C(=O)C(OC(=O)c2ccccc2Cl)c2ccccc2)cc1` (centres undefined) reads 14.7 µM (active); that for `COCCNC(=O)c1ccc2c(Cl)c3c(nc2c1)CCC3`, 5.85 µM (active); that for `Cc1cccc(OCCCn2c(=O)sc3ccccc32)c1`, 14.7 µM (active).
Next, `COCCCNC(=O)c1ccc2nc(Cc3ccc(OC)cc3)oc2c1`: 9.27 µM (active).
For `N#Cc1nc(/C=C/c2ccccc2)oc1NCCCN1CCOCC1`, the Potency is 10.4 µM (active).
The result for `CSc1ncc(-c2ccc(Cl)cc2)[nH]1` reads 1.65 µM (active); that for `CCOC(=O)c1cn[nH]c1NC(=S)Nc1ccc(Cl)cc1`, 0.656 µM (active); that for `c1ccc(Nc2nnc(-c3cccnc3)s2)cc1`, 0.261 µM (active).
Next, `Cn1cc(Cl)c(C(=O)N/N=C/c2ccc3c4c(cccc24)CC3)n1`: 1.65 µM (active); `c1ccc(CSc2nnc(-c3ccco3)o2)cc1`: 13.1 µM (active).
The result for `Fc1ccccc1CSc1nnc(-c2cccs2)o1` reads 3.29 µM (active); that for `COc1ccc(C(=O)NC2=Nc3ccccc3N=C(C)C2c2ccccc2)cc1` (centres undefined), 13.1 µM (active); that for `Cc1cccnc1NC(=S)NC(=O)/C=C/c1ccco1`, 9.27 µM (active).
For the compound `Cc1cccc(NC(=O)c2cc(-c3cc(C)ccc3O)n[nH]2)c1`, the Potency is 1.04 µM (active).
Next, `O=C(Nc1nc2ccc(F)cc2s1)c1ccccn1`: 0.104 µM (active).
With `c1ccc(-c2ccc(-c3ccccn3)s2)nc1`, the Potency was 0.736 µM (active).
With `C=C(C)C1CC=C(C)/C(=N/NC(=O)c2ccoc2C)C1` (centres undefined), the Potency is 4.65 µM (active).
The result for `COc1ccc(NC(=O)c2cc(C(C)C)on2)c(OC)c1` reads 3.69 µM (active); that for `Cc1nnsc1C(=O)NNc1ccc(C(C)C)cc1`, 13.1 µM (active).
Next, `O=C(/C=C/c1cccc2ccccc12)N1CCOCC1`: 6.56 µM (active); `Cc1ccc(O)c(NC(=S)NC(=O)CC(C)C)c1`: 5.85 µM (active); `COc1ccc(-c2nnc(SCC(=O)c3ccc[nH]3)n2-c2ccccc2)cc1`: 13.1 µM (active).
Regarding `CCCC(=O)Nc1ccc2oc(-c3ccc(O)c(Br)c3)nc2c1`, the Potency was 0.927 µM (active).
Next, `O=C(/C=C\Nc1ccc(Br)cc1)c1cccnc1`: 1.31 µM (active); `C/C(=N\NC(=O)c1cccc(N/N=C(\C)c2ccco2)c1)c1ccco1`: 6.56 µM (active); `O=C(COc1ccc(Br)cc1Br)NC(=O)NC1CCCC1`: 5.21 µM (active).
The result for `Brc1ccc(/C=N/Nc2nc3ccccc3o2)cc1` reads 1.04 µM (active); that for `COc1ccc(-n2cc(CN(C)CCO)c(-c3cccc(F)c3)n2)cc1`, 0.414 µM (active); that for `Clc1ccc2nc(N3CCN(c4ccccc4)CC3)sc2c1`, 0.464 µM (active).
Consider `Nc1ccc(Oc2cc(N)cc(Oc3ccccc3)c2)cc1`, for which the Potency was 8.26 µM (active).
For the compound `Cc1ccc(SCC(=O)N2CCc3ccccc32)cc1`, the Potency was 14.7 µM (active).
The result for `N/C(=N\OC(=O)c1cccs1)c1cccc(Br)c1` reads 8.26 µM (active).
The result for `CCN(CC)c1ccc(/C=C(\C#N)C(N)=O)cc1` reads 14.7 µM (active); that for `Cc1ccc(NC(=O)c2cnc3ccccc3n2)cc1C`, 1.31 µM (active); that for `N#Cc1ccccc1CSc1nc2ccsc2c(=O)n1Cc1ccccn1`, 16.5 µM (active).
Next, `COc1cccc(NC(=O)C(=O)NCC(c2ccc3c(c2)OCO3)N2CCN(C)CC2)c1` (centres undefined): 4.65 µM (active).
Consider `CCOc1ccc(-c2cc(NC(=O)Nc3ccccc3Cl)c(C(=O)OC)s2)cc1`, for which the Potency was 5.85 µM (active).
Next, `C=CCNc1nc(Nc2ccccc2F)nc(OCC)n1`: 5.85 µM (active).
In the case of `O=C(/C=C/Nc1ccccc1F)c1ccc(Br)cc1`, the Potency is 0.293 µM (active).
Next, `Cc1ccc2oc(-c3ccco3)cc(=O)c2c1`: 5.85 µM (active).
Next, `CCCNC(=O)c1c(Cl)cnn1-c1ccc(C)cc1`: 4.14 µM (active).
Turning to `Cc1nn(C)cc1/C=C/C(=O)c1ccc(O)cc1`, the Potency is 13.1 µM (active).
The result for `Cc1cc(-c2nc3ncccc3o2)ccc1N` reads 3.29 µM (active); that for `Cc1nc(-c2ccc(Cl)cc2)sc1C(=O)O`, 11.7 µM (active); that for `NS(=O)(=O)c1ccc(N/N=C/C=C/c2ccccc2[N+](=O)[O-])cc1`, 3.29 µM (active).
The result for `CNC(=O)c1ccc(-c2nc(-c3ccccc3)cs2)cc1` reads 3.29 µM (active); that for `CC(=O)c1c(C)[nH]c(C(=O)Nc2ccc(Cl)cc2F)c1C`, 2.07 µM (active).
Next, `Nc1nc(CSC(=S)N2CCOCC2)nc(Nc2ccccc2)n1`: 3.69 µM (active); `CC(C)OC(=O)c1ccc2nc3ccccc3nc2c1`: 0.656 µM (active).
Consider `O=C(Nc1cccnc1)c1cc(-c2cc(Cl)ccc2O)n[nH]1`, for which the Potency is 2.33 µM (active).
Next, `O=c1cc(-c2ccccc2Cl)oc2cc(O)cc(O)c12`: 10.4 µM (active); `CC(=O)c1sc2nc(-c3cccs3)ccc2c1N`: 14.7 µM (active).
As to `COc1ccc(CCN2CCCC(CN(C)C(=O)c3ccoc3)C2)cc1` (centres undefined), the Potency was 6.56 µM (active).
Next, `CC(=O)c1sc(N/N=C\c2ccc(N(C)C)cc2)nc1C`: 0.927 µM (active); `CCSc1nc2c(cnn2-c2ccccc2)c(=O)n1N`: 2.33 µM (active).
With `CC(=O)c1cccc(OCc2cc(C(=O)N(C)CCC3CCOCC3)no2)c1`, the Potency is 16.5 µM (active).
For the compound `Cc1ccc(O)c(-c2cc(C(=O)Nc3cccnc3)[nH]n2)c1`, the Potency is 2.61 µM (active).
On to `COc1ccc2nc3sc(C(=O)NCc4cccs4)c(N)c3cc2c1`, for which the Potency is 1.31 µM (active).
Next, `COc1ccc(Cl)c2c1[nH]c1nc(SCc3ccccn3)nnc12`: 1.65 µM (active); `O=c1c2ccccc2nc2sc3ccccc3n12`: 6.56 µM (active); `COC(=O)CSc1nc2cc(OC)ccc2cc1C#N`: 0.233 µM (active).
For the compound `O=C(c1ccccc1)c1cnc(-c2ccc(Cl)cc2)s1`, the Potency is 0.464 µM (active).
Take `Brc1ccc(/C=N/Nc2ccc3ccccc3n2)cc1`: the Potency was 2.61 µM (active).
Consider `COc1cc2ccccc2cc1C(=O)Nc1ccccc1C`, for which the Potency was 3.29 µM (active).
The result for `Cc1cccc(OCCn2nnc3sc4c(c3c2=O)CCCC4)c1` reads 18.5 µM (active); that for `Cc1nc2sc(-c3ccccc3)cc2c(=O)n1/N=C/N(C)C`, 3.29 µM (active).
Next, `COc1ccccc1C(=O)OCc1cc(=O)n2c(C)csc2n1`: 10.4 µM (active).
For the compound `CN1CCN(C(=O)c2cccc(COc3cc(Cl)ccc3Cl)c2)CC1`, the Potency was 16.5 µM (active).
